Out of some 71,000 compounds screened, about 1,300 (1.8%) were called active. The entries come from a sample that favours actives as a whole. Values without a mark were called inactive. Calls come from the whole dose curve.
These compounds were tested against Beta-lactamase (Escherichia coli (strain K12)) (UniProt P00811) (assay: Promiscuous and Specific Inhibitors of AmpC Beta-Lactamase (assay without detergent)). Details: AmpC nitrocefin hydrolysis, absorbance 480 nm, no detergent; series mostly up to 28.7 µM; activity change, negative = inhibition: at the top concentration.
Sequence of Beta-lactamase (Escherichia coli (strain K12)) (P00811 whole entry, looked up): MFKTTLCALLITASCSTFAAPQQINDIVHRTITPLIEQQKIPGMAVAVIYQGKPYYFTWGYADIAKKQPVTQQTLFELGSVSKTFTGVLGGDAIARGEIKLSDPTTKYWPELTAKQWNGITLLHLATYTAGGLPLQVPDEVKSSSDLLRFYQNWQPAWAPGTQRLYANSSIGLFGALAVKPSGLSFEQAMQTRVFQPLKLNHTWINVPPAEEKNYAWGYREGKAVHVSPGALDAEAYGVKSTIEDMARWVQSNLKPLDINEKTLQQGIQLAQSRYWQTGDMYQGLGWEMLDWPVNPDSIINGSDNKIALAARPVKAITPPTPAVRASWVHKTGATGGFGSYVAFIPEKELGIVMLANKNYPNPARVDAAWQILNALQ
Protocol: NIH Molecular Libraries Screening Centers Network [MLSCN]
NIH Chemical Genomics Center [NCGC]
PI Name: Shoichet, Brian K.
This aggregation profiling approach exploits the sensitivity of aggregate formation to detergent. Inhibition of b-lactamase is measured in the presence and absence of 0.01% Triton X-100. See Pubchem assay "Promiscuous and Specific Inhibitors of AmpC Beta-Lactamase (assay with detergent)" for related screen. Compounds that inhibit only in the absence of detergent are considered likely promiscuous aggregators.
A screen of 1,030 compounds was performed in Brian Shoichet's lab in 96-well format. AmpC activity was measured by following the absorbance at 480 nm. Nitrocefin is a chromogenic substrate: while nitrocefin is yellow (lmax 390 nm), the product of its hydrolysis is red (lmax 486 nm, 17,000 M-1). AmpC beta lactamase was provided by Brian Shoichet and Brian Feng, UCSF.
NCGC Assay Protocol Summary:
20 mM phosphate buffer, pH 7.0
Triton X-100: No Detergent screen: 0.0001%, Detergent screen: 0.01%.
Buffer in columns 3 and 4 as negative control (no enzyme).
5.3 nM AmpC in columns 1, 2, 5-48. Titration of UCSF compound 9 control (from 10 mM, then 1:2) pin-transferred to column 2. Column 1 is neutral (100% activity).
Six uL of reagents were dispensed to 1536-well Greiner black clear bottom plates. Compounds and controls (23 nL) were transferred via Kalypsys PinTool. The plates were incubated for 15 min at room temperature, and then 2 uL of 800 uM solution of nitrocefin was added to start the reaction. The plates were immediately transferred to and read every 20 seconds for 4 min on ViewLux (Perkin-Elmer) High-throughput CCD imager using 480 nm absorbance protocol. During dispense, reagent bottles were kept submerged into 4 deg C water bath.
Keywords: NIH Roadmap, MLSCN, MLI, MLSMR, qHTS, NCGC, AmpC Beta-Lactamase, Aggregation.
With `O=C(CCCn1c(SCC(=O)c2ccc(F)cc2)nc2ccccc2c1=O)NCc1ccco1` the “activity change, negative = inhibition” value was -3.1%.
For `c1ccc(CCN2CCN=C2Cc2ccccc2)cc1`, the activity change, negative = inhibition was 13.3% [at 5.75 µM].
`CCOc1ccccc1N=C1NC(=O)CS1` was tested, and the “activity change, negative = inhibition” value was -3.3%.
With `O=CN1CCN(C2CC(=O)N(c3ccc4c(c3)OCO4)C2=O)CC1` (stereo not given) the “activity change, negative = inhibition” value was 1.1%.
With `c1ccc(-c2cn3cccnc3n2)cc1` the “activity change, negative = inhibition” value was -2.6%.
`N#CCCN1CCN(S(=O)(=O)c2ccc(S(=O)(=O)NC3CCCCC3)cc2)CC1` was tested, and the “activity change, negative = inhibition” value was 67.1%.
`Cc1oc2nc(SCC(=O)NCc3cccnc3)nc(N)c2c1C` was tested, and the “activity change, negative = inhibition” value was -1.9%.
With `COc1cccc(NC(=O)Nc2nnc(N3CCCCC3C)s2)c1` (stereo not given) the Potency was 2.51 µM [single pt active] (active).
`CCn1cc(C(=O)NCC2CCCO2)c(=O)c2cc(S(=O)(=O)N3CCCCC3)ccc21` (stereo not given) was tested, and the “activity change, negative = inhibition” value was 94.7%.
For `COc1ccc(-c2nc(CS(=O)CC(=O)N3CCc4ccccc4C3)c(C)o2)cc1` (stereo not given), the “activity change, negative = inhibition” value was 91.4%.
In the case of `COC(=O)c1c(NC(=O)CSc2nc3c(c(=O)n(C)c(=O)n3C)n2C(C)C)sc(C)c1C`, the “activity change, negative = inhibition” value is reported as 27.8%.
For `O=C(NCc1ccc2c(c1)OCO2)c1cc2c(s1)CS(=O)(=O)C2`, the Potency was 12.6 µM [single pt active] (active).
`CCOc1ccc(-n2c(SC(C)C(=O)OC)nc3c(c2=O)SCC3)cc1` (stereo not given) was tested, and the “activity change, negative = inhibition” value was 47.2%.
`CC1(C)CC(=O)C=C(NC2CC(C)(C)NC(C)(C)C2)C1` was tested, and the “activity change, negative = inhibition” value was -7.6%.
With `O=c1nc2s/c(=C\c3ccco3)c(=O)n2nc1Cc1ccccc1` the “activity change, negative = inhibition” value was -21.7%.
With `CCCc1nnc(NC(=O)CN2C(=O)c3ccccc3S2(=O)=O)s1` the “activity change, negative = inhibition” value was -10.1%.
In the case of `COc1cccc(N2C(=O)C3CCCN3C2c2ccc(F)cc2)c1` (stereo not given), the “activity change, negative = inhibition” value is reported as 26.5%.
For `COc1ccc2oc(C)c(NC(C)=O)c2c1`, the “activity change, negative = inhibition” value was -8.6%.
For `COc1ccc(C(=O)Nc2nncs2)c(OC)c1`, the Potency was 3.98 µM [single pt active] (active).
For `CCN(CC)C(=O)CSc1nnc(-c2cccc(OC)c2)o1`, the “activity change, negative = inhibition” value was 25.2%.
For `CCOC(=O)C1(C(F)(F)F)N=C(N(C)C)OC(N(C)C)=N1`, the “activity change, negative = inhibition” value was -6.4%.
For `COC(=O)c1ccc(C(NC(=O)OCc2ccccc2)/C(C)=C/[C@@H](C)C(=O)NCc2cc(C)on2)cc1` (stereo not given in full), the “activity change, negative = inhibition” value was 79.5%.
For `O=C(COC(=O)c1ccccc1C(=O)c1ccccc1)c1ccco1`, the “activity change, negative = inhibition” value was 4.4%.
For `O=C(COC(=O)c1ccc(Oc2ccccc2)cc1)Nc1nnc(-c2ccccc2)o1`, the Potency was 15.8 µM (active).
In the case of `Cc1ccccc1CSc1nnc(Cn2c(=O)sc3ccccc32)n1C`, the “activity change, negative = inhibition” value is reported as 32.6%.
For `O=C(NCc1ccco1)c1nc2ncccn2n1`, the “activity change, negative = inhibition” value was -4.1%.
With `O=c1cc(Cn2nnc(-c3ccc(Cl)cc3)n2)nc2sccn12` the “activity change, negative = inhibition” value was 40%.
With `Cc1nc2ccc(S(=O)(=O)NCC(=O)O)cc2s1` the “activity change, negative = inhibition” value was -4.4%.
For `O=C(NC1CCCCC1)n1c(=O)oc2cc(S(=O)(=O)N3CCCCC3)ccc21`, the “activity change, negative = inhibition” value was -14.2%.
`COc1ccc(C(CNC(=O)c2cccnc2SC)N2CCOCC2)cc1` (stereo not given) was tested, and the “activity change, negative = inhibition” value was 6.6%.
In the case of `Cc1ccc(-c2nc(CS(=O)CC(=O)N3CCN(c4ncccn4)CC3)c(C)o2)cc1` (stereo not given), the “activity change, negative = inhibition” value is reported as 95.4%.
With `CC1=CC(C)(C)N(C(=O)CSc2nccn2C)c2cc(C)ccc21` the “activity change, negative = inhibition” value was 45.9%.
`CCOC(=O)NCc1ccc2c(c1)OCO2` was tested, and the “activity change, negative = inhibition” value was -7.3%.
For `Oc1ccc(O)c2c(O)cccc12`, the Potency was 0.631 µM (active).
With `COc1ccc(-c2nc(CS(=O)CC(=O)NCc3ccccn3)c(C)o2)cc1` (stereo not given) the Potency was 1.26 µM [single pt active] (active).
With `CCOC(=O)Cc1csc(NC(=O)CN(C)S(=O)(=O)c2ccc3c(c2)CCC(=O)N3)n1` the Potency was 3.98 µM [single pt active] (active).
With `CC1=C2C(=O)OC(c3ccoc3)C2(C)CCC1` (stereo not given) the “activity change, negative = inhibition” value was -1.9%.
`Cc1ccc(S(=O)(=O)N2CC(=O)Nc3ccccc32)cc1C` was tested, and the “activity change, negative = inhibition” value was 2.2%.
With `Cc1cccc(CSc2nnc(Cn3c(=O)sc4ccccc43)n2C)c1` the “activity change, negative = inhibition” value was 38.5%.
In the case of `COCc1cc(C)nc(SCC(=O)Nc2cccc(C)c2)c1C#N`, the “activity change, negative = inhibition” value is reported as -7.6%.
In the case of `O=C(O)c1c(Br)c(Br)c(Br)c(Br)c1C1c2ccc(O)cc2Oc2cc(O)ccc21`, the Potency is reported as 0.158 µM (active).
For `Nc1c(C(=O)NCc2ccccc2)nnn1Cc1cccc(Cl)c1`, the “activity change, negative = inhibition” value was -19.5%.
Work on `Oc1ccc2ccccc2c1C=NCc1c(O)ccc2ccccc12` yielded an activity change, negative = inhibition of -20.6% [at 5.75 µM].
With `COc1cccc2c(=O)n(CC(=O)N3CCCCCC3)ccc12` the “activity change, negative = inhibition” value was 7.4%.
Work on `COc1ccc(C(=O)N/N=C2/C(=O)c3c(C)cc(C)cc3CC2(C)C)cc1` yielded an activity change, negative = inhibition of 18.6% [at 5.75 µM].
`CC(Sc1sc(=S)sc1SC(C)C(=O)O)C(=O)O` (stereo not given) was tested, and the “activity change, negative = inhibition” value was 0.8%.
`CCOC(=O)N1CCN(C(=O)c2cc3c(-c4ccc(Cl)cc4)nn(C)c3s2)CC1` was tested, and the Potency was 2.51 µM [single pt active] (active).
`CCCS(=O)(=O)N1CCCC(C(=O)NCc2ccco2)C1` (stereo not given) was tested, and the “activity change, negative = inhibition” value was -0.5%.
In the case of `Cc1cc(NS(=O)(=O)c2ccccc2)no1`, the Potency is reported as 3.98 µM [single pt active] (active).
For `C=CC(=C)CCC=C(C)C`, the “activity change, negative = inhibition” value was -13.4%.
Potency is the fitted concentration of half-maximal effect.
Throughout, for activity change, negative = inhibition: % of control where 0% means no effect.
